AC50 and outcome data for 4 compounds are collected here from PubChem BioAssay (EPA / NIEHS).

The source made the active and inactive calls. The calls were made as follows: active = hit-call score of the fitted dose curve at least 0.9, where 1 is the maximum; inactive = score below 0.9.

As a reminder, the AC50 is the concentration giving half of the maximal activity seen.

Holding throughout (details): mRNA level, 48 h; actives raise or lower the signal
Read-out in test [1]: Pro-epidermal growth factor (Homo sapiens) (UniProt P01133)
Kind of test: LTEA_HepaRG_EGF: Life Technologies and Expression Analysis (LTEA) Assay for Epidermal growth factor (EGF) using HepaRG (AID 2283489). Summed up:
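HepaRG cells (~100,000/well, 48 h pre-culture) exposed in duplicate for 48 h in serum-free induction medium to 8 half-log concentrations up to 100 uM in 0.5% DMSO. EGF mRNA by qRT-PCR, normalized to ACTB/GAPDH/POLR2A; bidirectional fit versus DMSO.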

Read-out in test [2]: Early growth response protein 1 (EGR1) transcription factor, EGR1 (gene 1958)
Put plainly: LTEA_HepaRG_EGR1: Life Technologies and Expression Analysis (LTEA) Assay for Early growth response protein 1 (EGR1) transcription factor using HepaRG (AID 2283490). The method in brief:
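HepaRG, 48 h exposure, 8-pt half-log series from 100 uM, 0.5% DMSO vehicle; EGR1 transcript by TaqMan qRT-PCR (Fluidigm array), housekeeping-normalized; bidirectional fit relative to DMSO baseline.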

Read-out in test [3]: Ezrin (EZR), EZR (gene 7430)
Put plainly: LTEA_HepaRG_EZR: Life Technologies and Expression Analysis (LTEA) Assay for Ezrin (EZR) using HepaRG (AID 2283491). Summed up:
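EZR transcript levels came from Fluidigm qRT-PCR and were normalized to three housekeeping genes after 48 h chemical exposure of HepaRG cells. Dosing used an 8-point half-log series with a 100 uM top concentration in 0.5% DMSO, tested in duplicate; both directions were fitted versus vehicle.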

Read-out in test [4]: Cytochrome P450 3A7 (Homo sapiens) (UniProt P24462)
Put plainly: LTEA_HepaRG_CYP3A7: Life Technologies and Expression Analysis (LTEA) Assay for CYP3A7 using HepaRG (AID 2283492). Summed up:
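Differentiated HepaRG cells in serum-free induction medium exposed 48 h in duplicate to 8-point half-log series from 100 uM top in 0.5% DMSO. CYP3A7 mRNA by qRT-PCR, normalized to ACTB/GAPDH/POLR2A, bidirectional fit versus DMSO.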

Read-out in the next test: CYP3A5 (gene 1577)
Put plainly: LTEA_HepaRG_CYP3A5: Life Technologies and Expression Analysis (LTEA) Assay for CYP3A5 using HepaRG (AID 2283493). Summed up: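 Human HepaRG hepatic cells receive 48 h chemical treatment at eight concentrations (half-log steps from 100 uM) in 0.5% DMSO. Expression of CYP3A5 is quantified by Fluidigm qRT-PCR and normalized to three reference genes.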

Read-out in test [5]: Fatty Acid-Binding Protein 1 (FABP1), FABP1 (gene 2168)
Put plainly: LTEA_HepaRG_FABP1: Life Technologies and Expression Analysis (LTEA) Assay for Fatty Acid-Binding Protein 1 (FABP1) using HepaRG (AID 2283494). Summed up:
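qRT-PCR readout of FABP1 transcript (normalized to three housekeeping genes) after 48 h chemical exposure of HepaRG cells; eight concentrations, half-log steps, max 100 uM, 0.5% DMSO vehicle; gain or loss fitted relative to DMSO baseline.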

Read-out in test [6]: Cytochrome P450 4A22 (Homo sapiens) (UniProt Q5TCH4)
Kind of test: LTEA_HepaRG_CYP4A22: Life Technologies and Expression Analysis (LTEA) Assay for Cytochrome P450 4A22 (CYP4A22) using HepaRG (AID 2283495). Summed up:
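Differentiated HepaRG cells in serum-free induction medium exposed 48 h in duplicate to eight half-log concentrations up to 100 uM in 0.5% DMSO. CYP4A22 mRNA quantified by TaqMan qRT-PCR, normalized to ACTB, GAPDH and POLR2A; bidirectional fit versus DMSO.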

Read-out in test [7]: Cytochrome P450 7A1 (Homo sapiens) (UniProt P22680)
Kind of test: LTEA_HepaRG_CYP7A1: Life Technologies and Expression Analysis (LTEA) Assay for Cytochrome P450 7A1 (CYP7A1) using HepaRG (AID 2283496). Summed up:
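HepaRG, 48 h exposure, 8-pt half-log series from 100 uM, 0.5% DMSO vehicle, duplicates. Readout: TaqMan qRT-PCR mRNA vs three housekeeping genes; bidirectional curve fit against DMSO baseline.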

Read-out in test [8]: Glutathione S-Transferase (GSTA2), GSTA2 (gene 2939)
Put plainly: LTEA_HepaRG_GSTA2: Life Technologies and Expression Analysis (LTEA) Assay for Glutathione S-Transferase (GSTA2) using HepaRG (AID 2283497). The method in brief:
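qRT-PCR readout of GSTA2 transcript, normalized to three housekeeping genes, fitted bidirectionally against 0.5% DMSO baseline. Differentiated HepaRG cells received compound for 48 h at 8 concentrations (top 100 uM, half-log steps).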

Read-out in test [9]: Glutamate-cysteine ligase catalytic (GCLC), GCLC (gene 2729)
Kind of test: LTEA_HepaRG_GCLC: Life Technologies and Expression Analysis (LTEA) Assay for Glutamate-cysteine ligase catalytic (GCLC) using HepaRG (AID 2283498). The method in brief: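 HepaRG, 48 h exposure, 8-pt half-log series from 100 uM, 0.5% DMSO vehicle; TaqMan qRT-PCR for GCLC mRNA, housekeeping-normalized; bidirectional curve fit vs DMSO baseline.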

Read-out in test [10]: growth arrest and DNA damage 45 (GADD45G), GADD45G (gene 10912)
Kind of test: LTEA_HepaRG_GADD45G: Life Technologies and Expression Analysis (LTEA) Assay for growth arrest and DNA damage 45 (GADD45G) using HepaRG (AID 2283499). The method in brief:
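Differentiated human HepaRG cells, 48 h post-plating, exposed 48 h in serum-free induction medium to 8 half-log concentrations (top 100 uM, 0.5% DMSO) in duplicate. GADD45G mRNA measured by Fluidigm TaqMan qRT-PCR, normalized to ACTB, GAPDH, POLR2A; bidirectional fit versus DMSO.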

Read-out in test [11]: Glutamate-cysteine ligase regulatory (GCLM), GCLM (gene 2730)
Kind of test: LTEA_HepaRG_GCLM: Life Technologies and Expression Analysis (LTEA) Assay for Glutamate-cysteine ligase regulatory (GCLM) using HepaRG (AID 2283500). Summed up:
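Endpoint is GCLM transcript level by qRT-PCR, normalized to three housekeeping genes, after 48 h chemical exposure of human HepaRG cells (0.5% DMSO vehicle, top 100 uM, half-log dilutions). Fitting was bidirectional relative to DMSO.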

Read-out in test [12]: Glutathione S-transferase M3 (GSTM3), GSTM3 (gene 2947)
Kind of test: LTEA_HepaRG_GSTM3: Life Technologies and Expression Analysis (LTEA) Assay for Glutathione S-transferase M3 (GSTM3) using HepaRG (AID 2283501). Summed up: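 Differentiated human HepaRG cells were exposed in duplicate for 48 h in serum-free induction medium, 8 points from 100 uM top in half-log steps, 0.5% DMSO. GSTM3 mRNA was measured by TaqMan qRT-PCR, normalized to ACTB, GAPDH and POLR2A; bidirectional fit versus DMSO.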

Read-out in test [13]: Hypoxia-inducible factor 1-alpha (Homo sapiens) (UniProt Q16665)
Kind of test: LTEA_HepaRG_HIF1A: Life Technologies and Expression Analysis (LTEA) Assay for Hypoxia-inducible factor 1 (HIF1A) Trancription factor using HepaRG (AID 2283503). The method in brief:
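HIF1A transcript level read by qRT-PCR (ACTB, GAPDH, POLR2A normalization) after 48 h chemical exposure of HepaRG cultures. Eight half-log concentrations, top 100 uM, 0.5% DMSO vehicle, duplicates; bidirectional curve fit against DMSO baseline.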

Read-out in test [14]: 3-Hydroxy-3-Methylglutaryl-CoA Synthase 2 (HMGCS2), HMGCS2 (gene 3158)
Put plainly: LTEA_HepaRG_HMGCS2: Life Technologies and Expression Analysis (LTEA) Assay for 3-Hydroxy-3-Methylglutaryl-CoA Synthase 2 (HMGCS2) using HepaRG (AID 2283504). Summed up: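 Human HepaRG cells in serum-free induction medium were exposed in duplicate for 48 h to 8-point half-log series from 100 uM top in 0.5% DMSO. HMGCS2 mRNA measured by TaqMan qRT-PCR, normalised to ACTB, GAPDH, POLR2A; bidirectional fit versus DMSO.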

Read-out in the next test: HGF (gene 3082)
Put plainly: LTEA_HepaRG_HGF: Life Technologies and Expression Analysis (LTEA) Assay for Hepatocyte Growth Facto (HGF) using HepaRG (AID 2283505). The method in brief:
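Differentiated HepaRG cells in serum-free induction medium exposed 48 h in duplicate, 8 half-log concentrations from 100 uM in 0.5% DMSO. HGF mRNA by qRT-PCR, normalised to ACTB, GAPDH, POLR2A; bidirectional fitting.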

Read-out in test [15]: Insulin Like Growth Factor 1 (IGF1), IGF1 (gene 3479)
Kind of test: LTEA_HepaRG_IGF1: Life Technologies and Expression Analysis (LTEA) Assay for Insulin Like Growth Factor 1 (IGF1) using HepaRG (AID 2283506). Summed up: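 Cells are thawed, plated and cultured 48 h, then exposed in duplicate to chemical (highest 100 uM, half-log steps, 0.5% DMSO) for another 48 h. Total RNA is analysed by Fluidigm qRT-PCR for IGF1 expression relative to vehicle.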

Read-out in test [16]: Insulin-like growth factor-binding protein 1 (IGFBP1), IGFBP1 (gene 3484)
Put plainly: LTEA_HepaRG_IGFBP1: Life Technologies and Expression Analysis (LTEA) Assay for Insulin-like growth factor-binding protein 1 (IGFBP1) using HepaRG (AID 2283508). The method in brief: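 HepaRG cells, plated 48 h then switched to serum-free induction medium, exposed in duplicate for 48 h to 8-point half-log series from 100 uM in 0.5% DMSO. mRNA measured by qRT-PCR, normalized to ACTB/GAPDH/POLR2A; bidirectional fit versus DMSO.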

Read-out in test [17]: Heat shock 70 kDa protein 1 (HSPA1A), gene 3303
Kind of test: LTEA_HepaRG_HSPA1A: Life Technologies and Expression Analysis (LTEA) Assay for Heat shock 70 kDa protein 1 (HSPA1A) using HepaRG (AID 2283502). The method in brief:
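Cells were plated and cultured for 48 h, then switched to serum-free induction medium. Chemicals were added at eight half-log concentrations up to 100 uM for 48 h. RNA was then isolated and HSPA1A measured by qRT-PCR with bidirectional curve fitting against DMSO.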

Read-out in test [18]: Intercellular Adhesion Molecule 1 (ICAM1), ICAM1 (gene 3383)
Kind of test: LTEA_HepaRG_ICAM1: Life Technologies and Expression Analysis (LTEA) Assay for Intercellular Adhesion Molecule 1 (ICAM1) using HepaRG (AID 2283507). Summed up: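 Differentiated human HepaRG cells in serum-free induction medium exposed 48 h in duplicate to 8 half-log concentrations (top 100 uM, 0.5% DMSO). ICAM1 mRNA quantified by TaqMan qRT-PCR, normalized to ACTB, GAPDH and POLR2A; bidirectional fitting versus DMSO.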

Cytochrome P450 3A7 (Homo sapiens), sequence (P24462 whole entry, looked up): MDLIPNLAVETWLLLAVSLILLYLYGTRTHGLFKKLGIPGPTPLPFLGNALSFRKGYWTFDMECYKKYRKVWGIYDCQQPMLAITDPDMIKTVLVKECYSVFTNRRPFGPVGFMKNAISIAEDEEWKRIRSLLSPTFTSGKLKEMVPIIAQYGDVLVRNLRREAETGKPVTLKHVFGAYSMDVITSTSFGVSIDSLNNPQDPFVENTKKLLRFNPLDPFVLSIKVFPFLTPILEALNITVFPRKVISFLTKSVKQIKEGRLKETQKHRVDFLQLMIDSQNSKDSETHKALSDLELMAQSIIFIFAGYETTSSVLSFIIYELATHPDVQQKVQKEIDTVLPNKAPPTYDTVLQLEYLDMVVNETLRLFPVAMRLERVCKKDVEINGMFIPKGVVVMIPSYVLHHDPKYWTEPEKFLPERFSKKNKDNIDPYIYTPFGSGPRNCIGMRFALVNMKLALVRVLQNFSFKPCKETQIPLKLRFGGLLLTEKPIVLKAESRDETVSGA
Hypoxia-inducible factor 1-alpha (Homo sapiens), sequence (Q16665 whole entry, looked up): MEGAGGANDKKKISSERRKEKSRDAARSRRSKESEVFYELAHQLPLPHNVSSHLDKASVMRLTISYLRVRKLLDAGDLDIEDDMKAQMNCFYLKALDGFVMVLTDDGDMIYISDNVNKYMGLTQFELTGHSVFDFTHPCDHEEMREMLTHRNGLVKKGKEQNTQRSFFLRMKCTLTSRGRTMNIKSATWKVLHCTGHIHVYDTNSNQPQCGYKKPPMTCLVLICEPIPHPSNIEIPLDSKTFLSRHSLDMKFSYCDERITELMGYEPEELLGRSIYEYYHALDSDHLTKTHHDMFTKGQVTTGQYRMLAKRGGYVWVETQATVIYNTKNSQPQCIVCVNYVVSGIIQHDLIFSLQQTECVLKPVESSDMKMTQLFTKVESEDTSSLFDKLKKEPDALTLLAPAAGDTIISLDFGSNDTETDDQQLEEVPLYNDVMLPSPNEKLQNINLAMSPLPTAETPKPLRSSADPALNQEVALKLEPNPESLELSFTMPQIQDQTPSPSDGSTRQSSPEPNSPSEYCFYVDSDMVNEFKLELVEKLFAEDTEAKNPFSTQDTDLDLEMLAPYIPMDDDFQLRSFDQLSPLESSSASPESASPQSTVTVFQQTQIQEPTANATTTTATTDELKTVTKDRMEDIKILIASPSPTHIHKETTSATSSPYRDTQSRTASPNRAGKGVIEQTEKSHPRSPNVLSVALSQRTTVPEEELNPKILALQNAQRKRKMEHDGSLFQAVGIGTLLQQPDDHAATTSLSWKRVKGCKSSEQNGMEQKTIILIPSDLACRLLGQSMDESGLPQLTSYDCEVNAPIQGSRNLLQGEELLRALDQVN

As to `O=C(OCCCCCOC(=O)c1ccccc1)c1ccccc1`, the AC50 in test [1] is 2170 nM (active); in test [4], 2310 nM (active); in test [6], 2980 nM (active); in test [9], 543 nM (active); in test [11], 1570 nM (active); in test [12] it was 1620 nM (active). Besides, the half-maximal activity concentration (AC50) with HGF (gene 3082) was 2120 nM (active); in test [15], 1970 nM (active); in [16], 1990 nM (active). Also, the outcome (in [2]; in [3]; with CYP3A5 (gene 1577); in [5]; in test [7]; in test [8]) was inactive. In addition, the compound was called inactive in test [10], in test [13] and in test [14].

On to `Cc1cc(NC(=O)C(=O)O)cc(C)c1Oc1ccc(O)c2c1CCC2`, for which the compound was called inactive in test [1], in test [2], in test [3], in [9], in test [11] and in [12]. Moreover, in [16], the call was inactive. The AC50 was 52.2 nM (active) in test [4]; 97.3 nM (active) with CYP3A5 (gene 1577); 27.9 nM (active) in [5]; 30.7 nM (active) in test [6]; 229 nM (active) in test [7]; 75600 nM (active) in test [8]. Further, the AC50 was 21 nM (active) in test [13], 4.23 nM (active) in test [14] and 22 nM (active) in [15].

In the case of `CC1(C)NC(=O)NC1=O`, the call (in test [1]; in [2]; in test [3]; in test [4]; in the test with CYP3A5 (gene 1577); in test [5]) was inactive. Also, the result in test [6], in [7], in test [8], in test [9], in test [11] and in test [12] was inactive. For the same compound, the call in test [17], in test [13], in test [14], in test [15], in test [18] and in [16] was inactive.

Consider `c1cc(-c2ccncc2)ccn1`, for which the compound was called inactive (in test [1]; in test [3]; with CYP3A5 (gene 1577); in test [5]; in test [6]; in test [7]). Moreover, the call in test [8], in test [9], in [10], in [11], in test [12] and in test [17] was inactive. In addition, the outcome in test [13], in test [14], in [15], in test [18] and in [16] was inactive. Moreover, the concentration at half-maximal activity (AC50) in test [4] was 50000 nM (active).
